# Assay results reported in publication PMC7862700, “An all-to-all approach to the identification of sequence-specific readers for epigenetic DNA modifications on cytosine”.
# Legend:
# Experiment in all cases: DAPPL (digital affinity profiling via proximity ligation, sequencing); 10 mM Tris-HCl pH 7.5, 50 mM NaCl, 1 mM DTT, 4% glycerol, room temperature, 30 min; GST-TFs on glutathione beads, 16-mer random dsDNA library, 0.1% formaldehyde crosslink after washing; high values mean tight binding
# Conditions in all cases: protein: recombinant; tags: N-terminal GST; dsDNA, one strand shown
# ELK1 = target: T1, ELK1 (Homo sapiens, UniProt P19419 1-428)
# T1 sequence: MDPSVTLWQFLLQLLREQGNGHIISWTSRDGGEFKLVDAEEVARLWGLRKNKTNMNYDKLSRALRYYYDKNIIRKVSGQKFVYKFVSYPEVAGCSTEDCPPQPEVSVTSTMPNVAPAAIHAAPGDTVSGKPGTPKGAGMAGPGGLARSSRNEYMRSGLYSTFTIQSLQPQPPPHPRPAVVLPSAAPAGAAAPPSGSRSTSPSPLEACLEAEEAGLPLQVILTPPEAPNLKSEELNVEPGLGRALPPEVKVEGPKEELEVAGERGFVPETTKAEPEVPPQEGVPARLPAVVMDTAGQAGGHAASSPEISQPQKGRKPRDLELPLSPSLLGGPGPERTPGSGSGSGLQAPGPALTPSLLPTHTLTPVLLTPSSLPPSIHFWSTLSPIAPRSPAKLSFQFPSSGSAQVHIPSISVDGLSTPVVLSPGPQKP
# How it was run: (§1)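 GST fusions of human transcription factors were expressed in yeast and captured with glutathione beads. Once given DNA barcodes and pooled alongside a tag-only sample, they were incubated for 30 min at room temperature with 200 nmole of a random double-stranded 16-mer DNA library in Tris/NaCl/DTT/glycerol buffer, then washed, crosslinked (0.1% formaldehyde), proximity-ligated, PCR-amplified and sequenced on an Illumina NextSeq500. The binding signal of each hexamer is its read frequency for a factor divided by its frequency for the tag-only sample.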
# GABPA = target: T2, GABPA (Homo sapiens, UniProt Q06546 1-454)
# T2 sequence: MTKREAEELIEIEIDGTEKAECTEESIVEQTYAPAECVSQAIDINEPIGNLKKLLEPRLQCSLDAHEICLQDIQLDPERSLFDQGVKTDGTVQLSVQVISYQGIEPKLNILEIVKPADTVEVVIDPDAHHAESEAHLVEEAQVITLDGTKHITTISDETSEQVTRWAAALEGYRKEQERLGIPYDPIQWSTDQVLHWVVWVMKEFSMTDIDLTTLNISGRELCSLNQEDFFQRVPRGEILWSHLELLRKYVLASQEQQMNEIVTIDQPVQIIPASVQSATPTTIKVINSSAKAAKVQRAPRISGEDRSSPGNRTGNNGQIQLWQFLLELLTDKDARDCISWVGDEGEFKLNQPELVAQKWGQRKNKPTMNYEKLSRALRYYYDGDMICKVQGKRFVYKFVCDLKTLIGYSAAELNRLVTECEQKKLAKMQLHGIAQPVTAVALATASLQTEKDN
# How it was run: as §1
# ELF1 = ELF1 (Homo sapiens, UniProt P32519 1-619)
# Chain of ELF1 (P32519 whole entry): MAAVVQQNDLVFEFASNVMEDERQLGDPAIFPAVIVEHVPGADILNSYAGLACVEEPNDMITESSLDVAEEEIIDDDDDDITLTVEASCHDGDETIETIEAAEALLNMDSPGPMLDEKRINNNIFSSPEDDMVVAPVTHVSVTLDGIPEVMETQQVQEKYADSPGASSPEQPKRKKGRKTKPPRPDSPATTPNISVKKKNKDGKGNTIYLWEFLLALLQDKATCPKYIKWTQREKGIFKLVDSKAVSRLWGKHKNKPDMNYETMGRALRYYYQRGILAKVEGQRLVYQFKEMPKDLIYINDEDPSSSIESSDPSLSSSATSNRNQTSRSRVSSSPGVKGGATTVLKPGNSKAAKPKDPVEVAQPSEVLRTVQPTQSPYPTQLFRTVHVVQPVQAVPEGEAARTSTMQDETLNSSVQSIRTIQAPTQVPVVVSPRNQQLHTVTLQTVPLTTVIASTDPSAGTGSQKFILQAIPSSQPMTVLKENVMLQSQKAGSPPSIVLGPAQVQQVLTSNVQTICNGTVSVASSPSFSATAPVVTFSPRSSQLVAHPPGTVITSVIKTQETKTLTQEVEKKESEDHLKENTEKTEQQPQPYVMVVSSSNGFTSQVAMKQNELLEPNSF
# How it was run: as §1
# EHF = target: T3, EHF (Homo sapiens, UniProt Q9NZC4 1-300)
# T3 sequence: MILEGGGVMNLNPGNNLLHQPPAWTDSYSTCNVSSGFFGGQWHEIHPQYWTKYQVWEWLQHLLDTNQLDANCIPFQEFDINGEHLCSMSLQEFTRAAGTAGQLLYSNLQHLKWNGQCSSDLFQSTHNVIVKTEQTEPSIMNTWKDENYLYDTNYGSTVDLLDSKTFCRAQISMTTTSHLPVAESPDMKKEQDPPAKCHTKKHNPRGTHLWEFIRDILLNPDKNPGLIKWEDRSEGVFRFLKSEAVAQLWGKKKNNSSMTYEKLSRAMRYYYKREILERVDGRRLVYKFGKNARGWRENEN
# How it was run: as §1
# ELK3 = target: T4, ELK3 (Homo sapiens, UniProt P41970 1-407)
# T4 sequence: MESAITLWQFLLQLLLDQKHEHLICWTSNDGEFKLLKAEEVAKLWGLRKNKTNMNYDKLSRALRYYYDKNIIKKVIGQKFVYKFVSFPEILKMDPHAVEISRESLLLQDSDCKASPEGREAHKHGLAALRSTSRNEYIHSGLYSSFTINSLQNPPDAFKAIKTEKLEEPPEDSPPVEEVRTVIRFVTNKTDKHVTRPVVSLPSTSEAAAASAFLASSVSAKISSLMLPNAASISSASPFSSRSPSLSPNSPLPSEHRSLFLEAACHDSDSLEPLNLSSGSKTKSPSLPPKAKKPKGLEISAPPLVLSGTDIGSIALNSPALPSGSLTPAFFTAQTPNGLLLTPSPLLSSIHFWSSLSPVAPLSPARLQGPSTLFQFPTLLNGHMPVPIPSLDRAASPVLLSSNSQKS
# How it was run: as §1
# SPIC = target: T5, SPIC (Homo sapiens, UniProt Q8N5J4 1-248)
# T5 sequence: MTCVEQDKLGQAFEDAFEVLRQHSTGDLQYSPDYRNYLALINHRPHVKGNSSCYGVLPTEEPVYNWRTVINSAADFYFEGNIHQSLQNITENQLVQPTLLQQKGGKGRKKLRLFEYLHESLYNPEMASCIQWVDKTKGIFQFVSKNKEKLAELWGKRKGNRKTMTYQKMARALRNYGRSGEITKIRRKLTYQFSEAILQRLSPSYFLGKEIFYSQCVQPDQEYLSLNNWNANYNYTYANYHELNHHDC
# How it was run: as §1
# ELF4 = ELF4 (Homo sapiens, UniProt Q99607 1-663)
# Chain of ELF4 (Q99607 whole entry): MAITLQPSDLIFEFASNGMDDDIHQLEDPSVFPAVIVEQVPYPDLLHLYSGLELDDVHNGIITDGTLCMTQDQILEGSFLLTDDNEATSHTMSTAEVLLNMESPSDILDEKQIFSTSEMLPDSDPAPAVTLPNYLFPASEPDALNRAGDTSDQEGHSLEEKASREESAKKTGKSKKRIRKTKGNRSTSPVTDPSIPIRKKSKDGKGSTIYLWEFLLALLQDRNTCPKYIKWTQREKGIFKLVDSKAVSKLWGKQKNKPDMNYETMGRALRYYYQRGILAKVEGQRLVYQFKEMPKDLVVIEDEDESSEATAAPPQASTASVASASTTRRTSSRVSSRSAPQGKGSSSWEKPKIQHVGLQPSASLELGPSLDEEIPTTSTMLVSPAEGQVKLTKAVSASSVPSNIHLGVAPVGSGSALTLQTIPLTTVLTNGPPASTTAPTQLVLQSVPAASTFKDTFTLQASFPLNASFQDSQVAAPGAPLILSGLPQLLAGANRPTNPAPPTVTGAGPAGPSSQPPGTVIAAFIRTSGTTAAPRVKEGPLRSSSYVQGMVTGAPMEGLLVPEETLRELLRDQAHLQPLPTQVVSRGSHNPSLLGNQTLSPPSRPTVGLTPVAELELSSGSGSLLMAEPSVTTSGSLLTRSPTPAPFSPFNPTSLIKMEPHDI
# How it was run: as §1
# ELK4 = target: T6, ELK4 (Homo sapiens, UniProt P28324-2 1-405)
# T6 sequence: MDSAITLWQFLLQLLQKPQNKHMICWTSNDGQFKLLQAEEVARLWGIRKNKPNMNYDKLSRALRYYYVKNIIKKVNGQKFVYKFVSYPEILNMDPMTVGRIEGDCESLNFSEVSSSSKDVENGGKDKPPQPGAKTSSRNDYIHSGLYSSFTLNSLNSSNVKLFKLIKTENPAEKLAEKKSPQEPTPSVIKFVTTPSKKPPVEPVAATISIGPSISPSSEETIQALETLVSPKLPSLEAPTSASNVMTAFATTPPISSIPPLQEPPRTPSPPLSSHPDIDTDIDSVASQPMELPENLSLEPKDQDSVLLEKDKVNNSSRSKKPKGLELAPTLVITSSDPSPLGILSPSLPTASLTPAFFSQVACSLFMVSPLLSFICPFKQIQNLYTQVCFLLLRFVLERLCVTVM
# How it was run: as §1
# ELF3 = target: T7, ELF3 (Homo sapiens, UniProt P78545 1-371)
# T7 sequence: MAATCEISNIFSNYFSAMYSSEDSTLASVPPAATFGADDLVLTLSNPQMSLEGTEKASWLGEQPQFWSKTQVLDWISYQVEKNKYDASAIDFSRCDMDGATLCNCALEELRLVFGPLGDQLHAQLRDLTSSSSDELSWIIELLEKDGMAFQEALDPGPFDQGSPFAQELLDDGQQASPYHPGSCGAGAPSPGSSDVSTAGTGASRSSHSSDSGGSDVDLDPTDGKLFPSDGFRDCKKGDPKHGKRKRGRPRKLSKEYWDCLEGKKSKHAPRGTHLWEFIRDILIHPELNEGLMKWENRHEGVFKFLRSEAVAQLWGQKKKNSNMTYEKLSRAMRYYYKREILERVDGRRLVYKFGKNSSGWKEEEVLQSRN
# How it was run: as §1
# ETV3L = target: T8, ETV3L (Homo sapiens, UniProt Q6ZN32 1-361)
# T8 sequence: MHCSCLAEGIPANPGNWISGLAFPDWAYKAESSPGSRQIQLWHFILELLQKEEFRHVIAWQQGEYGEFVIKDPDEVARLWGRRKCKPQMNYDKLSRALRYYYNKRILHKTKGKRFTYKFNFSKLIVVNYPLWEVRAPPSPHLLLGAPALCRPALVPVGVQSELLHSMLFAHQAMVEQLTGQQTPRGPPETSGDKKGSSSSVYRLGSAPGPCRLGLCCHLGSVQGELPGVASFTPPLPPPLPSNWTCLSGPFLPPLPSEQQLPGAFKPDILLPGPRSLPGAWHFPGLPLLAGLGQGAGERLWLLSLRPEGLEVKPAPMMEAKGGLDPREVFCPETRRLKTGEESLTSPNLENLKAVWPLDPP
# How it was run: as §1
# ETS2 = target: T9, ETS2 (Homo sapiens, UniProt P15036 1-469)
# T9 sequence: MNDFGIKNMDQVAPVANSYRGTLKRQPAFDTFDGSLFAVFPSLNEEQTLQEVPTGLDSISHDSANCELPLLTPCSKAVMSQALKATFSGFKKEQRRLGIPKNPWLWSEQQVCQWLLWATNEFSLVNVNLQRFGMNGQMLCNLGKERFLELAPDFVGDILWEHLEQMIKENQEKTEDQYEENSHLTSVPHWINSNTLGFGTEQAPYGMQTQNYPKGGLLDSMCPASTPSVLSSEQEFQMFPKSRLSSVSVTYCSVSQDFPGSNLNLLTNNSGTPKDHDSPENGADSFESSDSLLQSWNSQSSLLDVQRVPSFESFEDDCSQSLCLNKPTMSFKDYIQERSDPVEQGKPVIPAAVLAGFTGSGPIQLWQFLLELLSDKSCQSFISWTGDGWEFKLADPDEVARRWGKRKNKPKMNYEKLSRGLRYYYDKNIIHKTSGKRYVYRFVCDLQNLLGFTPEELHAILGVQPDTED
# How it was run: as §1
# SPDEF = target: T10, SPDEF (Homo sapiens, UniProt O95238 1-335)
# T10 sequence: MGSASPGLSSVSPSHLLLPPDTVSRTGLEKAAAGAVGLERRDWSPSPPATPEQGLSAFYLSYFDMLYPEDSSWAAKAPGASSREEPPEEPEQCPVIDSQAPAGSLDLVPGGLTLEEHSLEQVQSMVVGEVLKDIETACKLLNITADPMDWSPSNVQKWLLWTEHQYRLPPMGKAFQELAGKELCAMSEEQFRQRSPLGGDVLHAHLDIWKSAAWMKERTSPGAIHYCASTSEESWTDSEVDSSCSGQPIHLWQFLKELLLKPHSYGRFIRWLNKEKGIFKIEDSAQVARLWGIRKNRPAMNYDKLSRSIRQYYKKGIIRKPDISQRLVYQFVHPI
# How it was run: as §1
# ETV7 = target: T11, ETV7 (Homo sapiens, UniProt Q9Y603 1-341)
# T11 sequence: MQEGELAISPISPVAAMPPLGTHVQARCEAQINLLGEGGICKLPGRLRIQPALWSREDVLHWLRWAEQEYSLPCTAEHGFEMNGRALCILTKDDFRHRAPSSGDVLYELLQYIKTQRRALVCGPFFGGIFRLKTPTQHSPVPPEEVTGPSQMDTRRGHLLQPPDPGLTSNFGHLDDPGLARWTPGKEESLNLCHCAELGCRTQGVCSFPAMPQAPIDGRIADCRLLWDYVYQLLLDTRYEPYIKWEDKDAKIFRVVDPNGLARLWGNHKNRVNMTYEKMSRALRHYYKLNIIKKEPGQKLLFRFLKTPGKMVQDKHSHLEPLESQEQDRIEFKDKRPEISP
# How it was run: as §1
# ETV3 = target: T12, ETV3 (Homo sapiens, UniProt P41162-2 1-143)
# T12 sequence: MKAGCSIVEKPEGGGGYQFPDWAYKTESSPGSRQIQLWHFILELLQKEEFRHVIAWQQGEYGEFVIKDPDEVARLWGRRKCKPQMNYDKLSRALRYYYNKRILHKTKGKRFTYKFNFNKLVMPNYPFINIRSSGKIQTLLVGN
# How it was run: as §1
# ETV6 = ETV6 (Homo sapiens, UniProt P41212 1-452)
# Chain of ETV6 (P41212 whole entry): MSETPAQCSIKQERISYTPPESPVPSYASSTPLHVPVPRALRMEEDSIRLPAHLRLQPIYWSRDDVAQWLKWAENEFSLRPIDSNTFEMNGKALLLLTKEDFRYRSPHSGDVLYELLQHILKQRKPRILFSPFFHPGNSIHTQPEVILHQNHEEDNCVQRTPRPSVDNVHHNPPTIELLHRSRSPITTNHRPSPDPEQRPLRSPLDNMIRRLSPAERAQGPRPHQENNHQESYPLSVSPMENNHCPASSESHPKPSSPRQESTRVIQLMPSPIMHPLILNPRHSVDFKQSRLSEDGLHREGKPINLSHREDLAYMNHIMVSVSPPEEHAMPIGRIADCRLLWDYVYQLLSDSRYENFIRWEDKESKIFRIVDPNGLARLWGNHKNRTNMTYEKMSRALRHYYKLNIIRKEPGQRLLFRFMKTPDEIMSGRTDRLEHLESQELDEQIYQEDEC
# How it was run: as §1
sequence,measurement,setting,value
ATAAGT,binding signal,ELK1,"1.05 fold enrichment (6-mer frequency, TF over GST control)"
same,binding signal,GABPA,"1.07 fold enrichment (6-mer frequency, TF over GST control)"
same,binding signal,ELF1,"1.08 fold enrichment (6-mer frequency, TF over GST control)"
same,binding signal,EHF,"1.04 fold enrichment (6-mer frequency, TF over GST control)"
same,binding signal,ELK3,"1.09 fold enrichment (6-mer frequency, TF over GST control)"
same,binding signal,SPIC,"1.02 fold enrichment (6-mer frequency, TF over GST control)"
same,binding signal,ELF4,"1.1 fold enrichment (6-mer frequency, TF over GST control)"
same,binding signal,ELK4,"1.06 fold enrichment (6-mer frequency, TF over GST control)"
same,binding signal,ELF3,"1.09 fold enrichment (6-mer frequency, TF over GST control)"
same,binding signal,ETV3L,"1.05 fold enrichment (6-mer frequency, TF over GST control)"
same,binding signal,ETS2,"1.06 fold enrichment (6-mer frequency, TF over GST control)"
same,binding signal,SPDEF,"1.05 fold enrichment (6-mer frequency, TF over GST control)"
same,binding signal,ETV7,"1.05 fold enrichment (6-mer frequency, TF over GST control)"
same,binding signal,ETV3,"1.03 fold enrichment (6-mer frequency, TF over GST control)"
same,binding signal,ETV6,"1.06 fold enrichment (6-mer frequency, TF over GST control)"
